This passage reports outcome and fluorescence, % of fluorescent control results from PubChem BioAssay (Tox21).

SMILES strings stand for the structures. Active and inactive are the calls of the source. Calls follow the shape of the dose curve; as a rule, active = well fitted curve in the direction sought with a large enough effect in the repeat runs; inconclusive = weak or mixed curves; inactive = flat fitted curve, though single readings scatter.
% is scaled to controls: 0 for no effect and ±100 for the full control effect.

This assay is described as follows: qHTS assay to test for compound auto fluorescence at 590 nm (red) in HEK293 cell free culture (AID 720683). To be noted: cell-free medium autofluorescence, Ex540/Em590 red; series mostly up to 91.3 µM. An excerpt: U.S. Tox21 Program National Center for Advancing Translational Sciences [NCATS] NIH Chemical Genomics Center [NCGC] U.S. Environmental Protection Agency [EPA] National Institutes of Environmental Health Sciences [NIEHS] National Toxicology Program [NTP] U.S. Food and Drug Administration [FDA] Tox21 Assay Overview: Compound auto fluorescence often interferes with screening of the compound library against various biological targets and signaling pathways. Some of these compounds may have fluorophoric properties. Such properties may interfere with the assay outputs resulting in false positives and/or negatives. To decrease such complications and ensure the compound activities are relevant in terms of biological response, the Tox21 10K compound library was screened for auto fluorescence. From the fluorophores used as reporter signals in our screening assays, the auto fluorescence equivalencies of compounds against three fluorophores have been evaluated: Triamterene, Fluorescein and Rose Bengal sodium for blue, green and red fluorescence, respectively. The fluorescence intensities were measured using Excitation/Emission wavelengths at 405/460nm, 485/535nm and 540/590nm for blue, green and red labels, respectively. This assay includes the red fluorescence data.
Tox21 Assay Protocol Summary: 5 uL of culture medium (DMEM containing 10% FBS) per well was dispensed into black wall/clear bottom 1536-well plates using a Multidrop Combi Dispenser (ThermoFisher Scientific, Waltham, MA). After 23 nL compound or DMSO vehicle was transferred into assay plate by a pintool work station (Kalypsys, San Diego, CA), fluorescence intensities in the assay plates were measured by an Envision (PerkinElmer, Shelton, CT) plate reader using three labels for measuring blue, green and red fluorescence at […] 460, 535 and 590nm respectively.
(qHTS replaces the single test concentration by a dilution series.)
On to `c1ccc2c(c1)CCCC2C1=NCCN1` (stereo not given), for which the compound was called inactive. Turning to `COc1nc(C)nc(Cl)c1NC1=NCCN1`, the fluorescence, % of fluorescent control is 0.101% [at 18.6 µM] (inactive). On to `O=C(O)c1cccc(C(=O)O)c1`, for which the result was inactive.

On to `CCCCC(CC)COC(=O)CC(C(=O)OCC(CC)CCCC)S(=O)(=O)O` (stereo not given), for which the outcome was inactive. Turning to `CC[C@@H](N)CO`, the call was inactive. Take `NCCO`: the compound was called inactive. The same measure, in the same setting: then `CC(COc1ccccc1)N(CCCl)Cc1ccccc1` (stereo not given), with “inactive”. The same measure, in the same setting: with `Cc1cc(OCCOCC[N+](C)(C)Cc2ccccc2)ccc1C(C)(C)CC(C)(C)C` the entry was “inactive”; with `COc1cc(C(=S)N2CCOCC2)ccc1O`, “inactive”. As to `CCCCCCCCCCCCCCCCCl`, the fluorescence, % of fluorescent control was -0.466% [at 18.6 µM] (inactive). `CC(C)CCOCc1ccccc1`: the outcome was inactive. For `CC(C)CCCCCCc1ccc(O)cc1`, the call was inactive.

As to `Nc1nc2ccccc2[nH]1`, the outcome was inactive. Same read-out and setting: then `OCCN1CCNCC1`, with “inactive”; and `CC(=O)OCC1=C(C(=O)O)N2C(=O)[C@@H](NC(=O)Cc3cccs3)[C@H]2SC1`, with “inactive”. Take `CCN1CCCC1CNC(=O)c1cc(S(=O)(=O)CC)c(N)cc1OC` (stereo not given): the result was inactive. On the same count and under the same terms, then `O=Nc1ccc(Nc2ccccc2)cc1`, with “inactive”; and `CCN(CC)C(=S)SSC(=S)N(CC)CC`, with “inactive”; and `CCCOC(=O)c1cc(O)c(O)c(O)c1`, with “inactive”.

On to `C=CS(=O)(=O)O`, for which the compound was called inactive. On the same count and under the same terms, with `NC(=Nc1ccccc1)Nc1ccccc1` the entry was “inactive”. As for `COC(=O)c1cccc(C(=O)OC)c1`, the compound was classed as inactive.

`CCc1ccc(C(c2ccc(CC)cc2)C(Cl)Cl)cc1`: the call was inactive. As for `CC(C)(C)c1ccccc1`, the compound was classed as inactive. Same read-out and setting: with `COc1ccc(CCN2CCC(Nc3nc4ccccc4n3Cc3ccc(F)cc3)CC2)cc1` the entry was “inactive”; with `Cc1occc(=O)c1OC(=O)C(C)C`, “inactive”; with `Cc1cccc2n[nH]nc12`, “inactive”. Take `Cc1cc(C2(c3cc(C)c(O)cc3C)OS(=O)(=O)c3ccccc32)c(C)cc1O`: the outcome was inactive. For `CC[C@H]1CN2CCc3cc(OC)c(OC)cc3[C@@H]2C[C@@H]1C[C@H]1NCCc2cc(OC)c(OC)cc21`, the compound was classed as inactive.

For `NC(N)=Nc1nc(CSCC/C(N)=N/S(N)(=O)=O)cs1`, the compound was classed as inactive. Take `CCCN[C@H]1CCc2nc(N)sc2C1`: the outcome was inactive.

On to `O=C1NCC2(CCN(CCc3ccccc3)CC2)O1`, for which the compound was called inactive. Same read-out and setting: then `Oc1ccc(Cl)cc1Cc1cc(Cl)ccc1O`, with “inactive”; and `COC(c1ccccc1)(c1ccccc1)[C@H](Oc1nc(C)cc(C)n1)C(=O)O`, with “inactive”. `O=C(OCc1ccccc1)c1ccc(O)cc1`: the call was inactive. On the same count and under the same terms, with `CCCCOCCOC(=O)c1ccccc1C(=O)OCCOCCCC` the entry was “inactive”; with `CCCCCCC(O)CCCCCCCCCCC(=O)O` (stereo not given), “inactive”.

As for `COc1ccc(CCN(C)CCCC(C#N)(c2ccc(OC)c(OC)c2)C(C)C)cc1OC` (stereo not given), the result was inactive.

As for `Oc1c(Cl)cc(Cl)cc1Sc1cc(Cl)cc(Cl)c1O`, the compound was called inactive.

With `CCC(=O)/C=C/C1C(C)=CCCC1(C)C` (stereo not given), the result was inactive.
